The campaign covered roughly 44,000 compounds. Fewer than 10 were called active. Inconclusive results (about 2%) are left out. Calls come from the whole dose curve; as a rule, active = well fitted curve in the direction sought with a large enough effect; inconclusive = small, poorly fitted or top-dose-only effect, or another doubt; inactive = no such curve, though single readings can be large or run the other way. Only a sample is shown.
These compounds were tested against Galactokinase (Homo sapiens) (UniProt P51570) (assay: qHTS Assay for Inhibitors of Human Galactokinase (GALK): NCGC Sytravon Library Screen). Conditions: recombinant GALK, Kinase-Glo ATP luminescence, 1 h; series mostly up to 57.5 µM; activity, negative = inhibition: at the top concentration.
Source text: Inherited deficiency of galactose-1-phosphate uridyltransferase (GALT) can result in a potentially lethal disorder called Classic Galactosemia (OMIM 230400). Several lines of evidence indicate that an elevated level of galactose-1-phosphate (gal-1-p), the product of galactokinase (GALK), is a major, if not sole, pathogenic mechanism in patients with classic galactosemia. Therefore, finding inhibitors of GALK is a potential novel therapy for this inherent metabolic disease and is the long term goal of this project. This screen is run against the NCGC Sytravon compound library collection. GALK (provided by Kent Lai) was assayed using ATP and D-(+)-Galactose (Sigma-Aldrich cat# G0750) as substrates. Promega Kinase-Glo Plus technology was used to detect kinase activity. Reactions with and without GALK were used as negative and positive controls together with Protein Tyrosine Phosphatase CD45 inhibitor (EMD Bioscience cat# 540215) which is shown to inhibit GALK activity. Decrease in activity corresponds to inhibition of the enzyme is the desired outcome for this assay. NIH Molecular Libraries Probe Production Network [MLPCN] NIH Chemical Genomics Center [NCGC] Grant: R03 MH085689-01 PI Name: Kent Lai Ph.D., University of Utah
NCGC Assay Protocol Summary: Three uL/well of ATP-buffer solution (35 uM ATP, 20mM HEPES pH8.0, 5 mM MgCl2, 60 mM NaCl, 1 mM DTT, 0.01% BSA final concentration) was dispensed into 1536-well, assay plates (Greiner, solid white medium-binding plates) with Aurora Discovery BioRAPTR Flying Reagent Dispenser (FRD; Beckton-Dickenson). Compound solution (23 nL) was transferred to the assay plate using the Kalypsys 1536-pin tool. One uL/well GALK-galactose solution (5 nM GALK, 100 uM galactose, 20 mM HEPES pH8.0, 5 mM MgCl2, 60 mM NaCl, 1 mM DTT, 0.01% BSA final concentration) was then added using the FRD yielding a total kinase reaction volume of 4 uL/ well. After 1 hour of room temperature incubation, 4 uL Kinase-Glo Plus reagent was added for a final assay volume of 8 uL/ well. Luminescence was detected with the ViewLux plate reader (Perkin Elmer, Waltham, MA) after 10 min incubation using a 1 sec exposure time and 2x binning.
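Note: plate controls were full GALK reaction for no effect and reaction lacking GALK for full effect.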

Galactokinase (Homo sapiens), sequence (P51570 whole entry, looked up): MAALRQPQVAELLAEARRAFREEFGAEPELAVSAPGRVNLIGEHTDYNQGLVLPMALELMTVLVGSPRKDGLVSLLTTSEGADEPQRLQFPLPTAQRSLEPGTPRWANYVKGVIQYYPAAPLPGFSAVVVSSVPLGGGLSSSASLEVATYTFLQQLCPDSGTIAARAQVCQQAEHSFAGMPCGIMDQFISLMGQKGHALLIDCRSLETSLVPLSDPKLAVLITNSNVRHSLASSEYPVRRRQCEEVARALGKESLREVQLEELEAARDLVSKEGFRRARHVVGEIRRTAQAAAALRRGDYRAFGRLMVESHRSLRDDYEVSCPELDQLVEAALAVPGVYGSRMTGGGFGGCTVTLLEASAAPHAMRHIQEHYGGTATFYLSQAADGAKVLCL

activity, negative = inhibition, inactive:
CCOCCCNC(=O)c1c(NC(=O)Cc2coc3ccc(C)cc23)sc2c1CCC2 0.78%, CCc1nn(CCCC(=O)NCc2ccc(C)cc2)c(=O)c2cc3occc3n12 -3.24%, CCOc1ccc(N(Cc2ccccc2)C(=O)c2nc(S(C)(=O)=O)ncc2Cl)cc1 9.16%, CCCN(CCC)C(=O)Cn1c(=O)n(-c2ccc(Cl)cc2)c(=O)c2c3c(sc21)CCCCC3 5.05%, Cc1ccc(Cl)cc1NC(=O)CSc1nccn1C -7.44%, CCN(CC)S(=O)(=O)c1ccc2c(c1)c(=O)c(C(=O)N1CCN(c3cccc(Cl)c3)CC1)cn2C 9.01%, COc1ccc(CCNC(=O)CCCCn2c(=O)c3ccccc3n(Cc3ccccc3)c2=O)cc1OC -5.81%, O=C(NCCc1ccc(Cl)cc1)c1ccc2nc(CCc3ccccc3)oc2c1 -1.58%, Cc1oc2ncn(CC(C)C)c(=O)c2c1C(=O)N1CCN(c2ccccc2F)CC1 1.39%, CCCNC(=O)c1ccc(Cn2c(SCC(N)=O)nc3ccccc3c2=O)cc1 0.439%, CCOC(=O)c1cc(NC(=O)c2ccc(F)cc2)c(=O)n2c1oc1ccccc12 0.179%, COc1ccc(-n2c(=O)c3c(c4cc(OC)ccc4n3C)n(Cc3cccc(C)c3)c2=O)cc1 0.514%, Cc1cccc(N2CCN(c3c(CN4CCCC4)c(=O)oc4ccccc34)CC2)c1C 1.96%, O=C(Nc1nnc(S(=O)(=O)N2CCCc3ccccc32)s1)c1cccc(F)c1 2.61%, CC(C)c1ccc(NC(=O)CN(C)S(=O)(=O)c2ccc3c(c2)c(=O)n(C)c(=O)n3C)cc1 10.7%, Cc1ccccc1CN1CCC(CNC(=O)c2c(C)oc3ncnc(N4CCCCC4)c23)CC1 0.952%, CCOc1ccc(CNC(=O)C2CCCN(S(=O)(=O)N(CC)c3ccc(OCC)cc3)C2)cc1 (configuration not stated) 1.86%, COC(=O)c1ccccc1NC(=O)C(Cc1ccccc1)N1Cc2ccccc2C1=O (configuration not stated) -3.55%, O=C(NCCc1csc(-c2ccc(C(F)(F)F)cc2)n1)C(=O)Nc1ccc(F)c(Cl)c1 1.81%, Cc1oc2ccc(O)c(CN3CCC(C)CC3)c2c1C(=O)Nc1ccccc1 2.63%, O=C(CC(c1cccs1)N1Cc2ccccc2C1=O)Nc1ccc(F)c(F)c1 (configuration not stated) -2.34%, COc1ccccc1NC(=O)Cn1cnc2ccc(S(=O)(=O)N3CCC(C)CC3)cc2c1=O -0.99%, CCc1cccc(-n2nnc(-c3nsc(NC(=O)c4ccc(C)cc4)n3)c2C)c1 4.26%, Cc1cccc(-n2ccnc2SCC(=O)Nc2cc(C(F)(F)F)ccc2Cl)c1 -0.723%, COc1ccc(-c2nc3scc(CCNS(=O)(=O)c4cc(F)ccc4OC)n3n2)cc1OC -4.76%, C=Cc1ccc(Cn2c(C(=O)O)c(CNC3CCCC3)c3ccc(C)cc32)cc1 2.49%, CCS(=O)(=O)N1CCC(n2c(C)nc3cccnc32)CC1 -3.09%, Cc1ccc(C(=O)CSc2nc(-c3ccccc3)nc3c2CCCC3)c(C)c1 0.195%, Cc1ccc(C(=O)NCCSc2c(C)[nH]c3ccccc23)cc1C 5.45%, COc1ccc(CCNC(=O)c2c3c(nc4ccccc24)C(=O)N(C2CCCCC2)C3)cc1OC -0.522%, Cc1ccc(CNC(=O)c2ccc(CS(=O)Cc3cccc(Cl)c3)o2)cc1 (configuration not stated) 4.65%, CC1Cc2cc(S(=O)(=O)CCC(=O)Nc3ccc(F)c(Cl)c3)ccc2N1C(=O)C1CC1 (configuration not stated) 0.973%, CCCN1CCN(CCCNC(=O)c2cnn(-c3ccc(C)cc3)c2-n2cccc2)CC1 -0.365%, Cn1c(=O)c2c(SCC(=O)NCC3CCCO3)nc(-c3ccccc3F)nc2n(C)c1=O (configuration not stated) -0.321%, COC(=O)c1cnc(N2CCN(c3ccccc3OC)CC2)c2ccccc12 0.685%, CN1c2ccc(Cl)cc2-c2nc(SCC(=O)Nc3cc(F)ccc3F)ncc2S1(=O)=O -2.3%, COc1ccc(Nc2cc(C(=O)NCCCN(C)c3ccccc3)c3ccccc3n2)c(OC)c1 3.84%, COc1cccc(CNC(=O)C(=O)NCC(c2cccs2)S(=O)(=O)c2ccccc2)c1 (configuration not stated) 3.24%, Cc1cccc(-n2ncc(C(=O)N3CCN(c4ccc(Cl)cc4)CC3)c2C2CCN(C(=O)OC(C)(C)C)CC2)c1 4.36%, COc1ccc(NC(=O)CCNS(=O)(=O)c2ccc3c(c2)CCCC(=O)N3)cc1Cl -1.34%, Cc1cccc(N(C)C(=O)c2cc(S(=O)(=O)N3CCCCC3)c[nH]2)c1 0.584%, CCOC(=O)c1c(SCC(=O)Nc2cccc(C)c2C)nc(=O)[nH]c1C -0.958%, CCc1ccc(NC(=O)C2CCCN2S(=O)(=O)c2ccc3nc(-c4ccccc4)[nH]c3c2)cc1 (configuration not stated) 3.02%, COC(=O)c1scc(-c2ccccc2)c1S(=O)(=O)Nc1ccccc1 -4.52%, CC1CCN(S(=O)(=O)c2ccc3c(c2)N(CC(=O)NCc2ccccc2Cl)C(=O)CO3)CC1 5.21%, COc1ccc(N2CCN(C3=NS(=O)(=O)C(c4cccc(Br)c4)=C3C)CC2)cc1 -8.33%, CCOc1ccc(CNC(=O)CCc2c(C)nn(-c3ccc(N4CCCCC4)nn3)c2C)cc1 1.04%, COc1ccc(OC)c(-c2nc(C(N)=O)c3c(n2)n(-c2ccc4c(c2)OCO4)c(=O)n3C)c1 -0.207%, O=C(NCc1ccc(F)cc1)c1ccc2nc(N3CCCCC3)sc2c1 1.1%, COc1cc(OC)c(C2C=C(C(=O)O)Nc3ncnn32)cc1OC (configuration not stated) 1.86%, CCOc1cc(/C=C(\C#N)C(=O)Nc2ccccc2C)ccc1OCc1cc(=O)n2nc(CC)sc2n1 5.9%, O=C(Nc1ccc2nc(SCCOc3ccccc3Cl)sc2c1)c1ccco1 -12.7%, Cc1ccc(-c2nnc(SCC(=O)NCc3ccccc3)nc2-c2ccc(C)cc2)cc1 -0.152%, COc1cc(NC(=O)Cn2c(=O)n(Cc3ccco3)c(=O)c3oc4ccccc4c32)cc(OC)c1 4.91%, Cc1ccccc1CN1CCC(CNC(=O)c2cc3ccc4cccnc4c3[nH]2)CC1 1.34%, Cc1cc(C)c2oc(C(=O)Nc3ccc(S(=O)(=O)N(C)c4ccccc4)cc3)cc(=O)c2c1 8.51%, Cc1ccc(-c2nc(CS(=O)(=O)CC(=O)NCc3ccccc3Cl)c(C)o2)cc1 8.44%, CC(=O)c1ccc(NC(c2ccc(F)cc2)c2nnc(-c3ccccc3)o2)cc1 (configuration not stated) 3.14%, CCOc1ccc(CNC(=O)CCC(=O)N2CCSc3ccccc32)cc1 0.849%, COCCNC(=O)c1ccc2c(c1)N(Cc1cccc(Cl)c1)C(=O)c1ccccc1S2(=O)=O 3.54%, COc1cc(NS(=O)(=O)c2ccc3c(c2)OCC(C(=O)N2CCCC2)O3)cc(OC)c1 (configuration not stated) 4.24%, CCN(CC)C(=O)CSc1nc2cc3c(cc2c(=O)n1CCCC(=O)NCc1ccc2c(c1)OCO2)OCO3 -0.0389%, Cc1oc2c(c1C(=O)Nc1ccc(F)c(F)c1)C1=NCCN1C=N2 3.77%, O=C(NCC(c1cccnc1)N1CCc2ccccc21)c1cccc(C(F)(F)F)c1 (configuration not stated) 0.389%, O=C(CN1c2ccccc2S(=O)(=O)c2ccccc21)Nc1cccc(C(F)(F)F)c1 -0.526%, COc1ccc(NC(=O)CSC2=Nc3ccccc3C3=NC(CC(=O)NCc4ccccc4OC)C(=O)N23)cc1Cl (configuration not stated) -6%, CCN(CC)CCNC(=O)c1cc2c(=O)oc3ccc(C)cc3c2s1 9.39%, CCOC(=O)c1cc(-c2ccccc2)n(CCC(=O)Nc2ccccc2CC)c1C 2.18%, COC(=O)c1sc2ncccc2c1-n1c(C)ccc1C 4.85%, Cc1ccc2nc(/C(C#N)=C/c3ccccc3F)[nH]c2c1 -0.875%, COCCCNC(=O)C1CCC(CNS(=O)(=O)c2ccc(OC)cc2)CC1 (configuration not stated) 2.75%, CCOC(=O)c1c(C)oc2nc(C)nc(N3CCN(c4ccc(OC)cc4)CC3)c12 -1.37%, NS(=O)(=O)c1ccc(CCNC(=O)CCCCCn2c(=O)[nH]c3ccccc3c2=O)cc1 0.328%, COc1ccc(S(=O)(=O)Nc2cc3c(C(=O)OC(C)C)c(C)oc3c3ccccc23)cc1 -0.0371%, COc1ccc(C(=O)CSc2c(C(C)C)cnc3c2c(=O)n(C)c(=O)n3C)cc1 1.18%, NS(=O)(=O)c1ccc2nc(NC(=O)COc3ccccc3)sc2c1 -0.423%, Cc1ccccc1C(=O)N(Cc1ccc(N(C)C)cc1)CC1CCCO1 (configuration not stated) 0.0459%
